In all, about 18,000 sequences were measured (“log2 normalized intensity”: median about 0.39, highest 2% from about 6.6 on). Shown is part of a subset that was picked to be rich in the highest values.
These sequences were tested against T1, HNF4alpha2 (COS-7 nuclear extract) (Homo sapiens, UniProt P41235 1-474) (assay: protein-binding microarray; COS-7 nuclear extract on double-stranded Agilent 4x180k PBM; binding buffer, salt, pH and temperature not given in the material; high values mean tight binding). Conditions: chain copies: 2; label: 3' end of strand 1 on the slide; dsDNA, one strand shown.
T1 sequence: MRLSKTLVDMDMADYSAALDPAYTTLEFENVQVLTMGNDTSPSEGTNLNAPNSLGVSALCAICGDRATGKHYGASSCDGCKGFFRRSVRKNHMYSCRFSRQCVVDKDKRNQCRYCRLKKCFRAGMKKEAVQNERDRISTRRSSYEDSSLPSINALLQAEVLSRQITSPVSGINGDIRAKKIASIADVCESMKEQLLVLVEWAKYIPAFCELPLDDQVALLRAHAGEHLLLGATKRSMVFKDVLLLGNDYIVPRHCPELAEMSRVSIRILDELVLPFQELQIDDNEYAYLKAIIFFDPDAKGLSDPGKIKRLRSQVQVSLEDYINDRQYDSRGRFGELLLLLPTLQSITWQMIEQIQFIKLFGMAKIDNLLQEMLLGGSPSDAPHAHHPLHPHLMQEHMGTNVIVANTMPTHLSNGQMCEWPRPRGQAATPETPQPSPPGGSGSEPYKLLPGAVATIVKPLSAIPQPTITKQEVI
Outline: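 Double-stranded oligonucleotides of ~60 nt, representing ~44,000 test sequences in quadruplicate, made up a custom Agilent SurePrint G3 4x180k array. Nuclear extracts from COS-7 cells transiently transfected by CaPO4 with a human HNF4α isoform expression vector were applied, and bound HNF4α was imaged at 2-µm resolution on an Agilent G2565CA scanner. Binding signal refers to the background-corrected, normalized gProcessedSignal output of Agilent software.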

Sequence | binding signal [log2 normalized intensity]
AGGAATTCTGATCTTTGACCTCTCCAGGGTGCCTAGGGAGATTAGAGTATCGGTCGA | 5.99
GGGCTGGAACACAAAGAAAGCCAAAGTTCAGCCTAGGGAGATTAGAGTATCGGTCGA | 2.41
TCTCAAAAGTTTTTCCCTTCTGTTAGAATGGCCTAGGGAGATTAGAGTATCGGTCGA | -0.592
GCGTGAGCCACCGCGCCCCGCCCCCAGTGCGCCTAGGGAGATTAGAGTATCGGTCGA | 5.65
AGCTGTGTGCTCCTGTAGAATGACCCCCTGGCCTAGGGAGATTAGAGTATCGGTCGA | 5.17
AGCACACCTTTTTTTCATGCAAATTTCCGTGCCTAGGGAGATTAGAGTATCGGTCGA | 0.118
CTGACCTCAAGTGACCTTTGACCTCTGGCCGCCTAGGGAGATTAGAGTATCGGTCGA | 11
GACCAGGTTGTGAGGGAGGGCACAGGCAACGCCTAGGGAGATTAGAGTATCGGTCGA | -0.298
GGGGGCAAGGTACACCATCTATGAGCTCAAGCCTAGGGAGATTAGAGTATCGGTCGA | 1.28
TAAGGAGCTGAGTCATAGTGGACTTTGCCTGCCTAGGGAGATTAGAGTATCGGTCGA | 6.9
GCAGTGAGGGTGGGTTCAAAGGTCAGAAAAGCCTAGGGAGATTAGAGTATCGGTCGA | 7.95
CTTGGGGTCAAAGTACATCCCCTAAAACATGCCTAGGGAGATTAGAGTATCGGTCGA | 5.71
TGACAAGCAAACACAAACTATGACCTTTGAGCCTAGGGAGATTAGAGTATCGGTCGA | 8.49
TGGAAGTCGCCGTGAGGTTATTTGCAGACTGCCTAGGGAGATTAGAGTATCGGTCGA | 0.0984
TCTTTGCCCTCTTGGTATCAGCTTTGAGACGCCTAGGGAGATTAGAGTATCGGTCGA | 1.42
TATACCTGTACACTTACAAGTGTACAAAGGGCCTAGGGAGATTAGAGTATCGGTCGA | 2.65
TTTAAAAACTTATCTTGTGACCTTTGACTCGCCTAGGGAGATTAGAGTATCGGTCGA | 8.33
CAGTTTTTGTTTGCACCTCACAGGAAGAACGCCTAGGGAGATTAGAGTATCGGTCGA | 1.15
ATTCCCTTTCTCCTCCCCTCCCCTCCCCCCGCCTAGGGAGATTAGAGTATCGGTCGA | 6.91
AGCAATACATTGAACTTTGAACACCTCTTCGCCTAGGGAGATTAGAGTATCGGTCGA | 5.41
TCAAAGGGCTTAATCTTTCCTGCCTGCCGGGCCTAGGGAGATTAGAGTATCGGTCGA | -0.693

Sequence | binding signal [log2 normalized intensity]
AAGGTCAGGATCTCAGCCGCGCGGCTTCAGGCCTAGGGAGATTAGAGTATCGGTCGA | -0.906
GCTGGTTGCCCCTTTGACCCTCGGGCCTCCGCCTAGGGAGATTAGAGTATCGGTCGA | 5.62
GTCTGCCTGACTCCAGAGTCCAAACTGGGAGCCTAGGGAGATTAGAGTATCGGTCGA | 2.17
CTGATCAAAGGTCATTGGTATTGATAGCGCGCCTAGGGAGATTAGAGTATCGGTCGA | 4.8
CTATGACCTTTCACCTTTTAGCTTGGCATGGCCTAGGGAGATTAGAGTATCGGTCGA | 4.41
TCCTTCAGCGTGAACTTTGACATGAGAGAAGCCTAGGGAGATTAGAGTATCGGTCGA | 3.66
AACCTTCATCTCTCTTTGTTGACATCTGCTGCCTAGGGAGATTAGAGTATCGGTCGA | 0.528
CTTGTCTTATCAGCAGGGTCTTTTTGACCTGCCTAGGGAGATTAGAGTATCGGTCGA | 4.38
GATTGACTCAGGCATTCTGACCTTTGTCTCGCCTAGGGAGATTAGAGTATCGGTCGA | 7.05
TTGCCCACATTCACACAATCAGTGTGTTGAGCCTAGGGAGATTAGAGTATCGGTCGA | -0.0239
CTTTTTGACCTTGCAGTGGCAAGGCAAAAGGCCTAGGGAGATTAGAGTATCGGTCGA | 1.56
TTGCCCACCAATGATCAAAGGTTAGTCTTAGCCTAGGGAGATTAGAGTATCGGTCGA | 3.63
GAACATGGACTTTGAACCTCTCTTCTTTTTGCCTAGGGAGATTAGAGTATCGGTCGA | 7.25
ATGTACATGGACTTTGAACCAAGATATGCTGCCTAGGGAGATTAGAGTATCGGTCGA | 6.75
ATCGCCCTTTGAGGAGGCCTTTCCTGACCCGCCTAGGGAGATTAGAGTATCGGTCGA | 2.78
AAGGCTGCAAGCAAACCTGCCCTTTGCTCCGCCTAGGGAGATTAGAGTATCGGTCGA | 5.57
ATCCTTCTTGACCAGGCAAGCTTGACCTTTGCCTAGGGAGATTAGAGTATCGGTCGA | 7.07
TGGTACTATGACCTTTCACCTTTTAGCTTGGCCTAGGGAGATTAGAGTATCGGTCGA | 5.81
TCTCTCTCTCTTTCTTCCCCCACTCCAAGTGCCTAGGGAGATTAGAGTATCGGTCGA | 5.09
TCCCCACCCCCAACTTCCCCAACCCTTGCAGCCTAGGGAGATTAGAGTATCGGTCGA | 6.3
CCCTCAGCAACTGCAAGGCTGACCCGTGAAGCCTAGGGAGATTAGAGTATCGGTCGA | 1.4
